Experimental data taken from PubChem BioAssay (Tox21).
Records with an inconclusive call do not appear. Calls of active or inactive are those of the source. Unless noted, calls follow the shape of the full dose curve.

What was measured:
[1] = Nuclear factor erythroid 2-related factor 2/antioxidant responsive element (Nrf2/ARE) small molecule agonists: qHTS cell viability counter screen in human keratinocytes (AID 1919968; active = well fitted cell-killing curve with a large enough effect in the repeat runs; also: nearly all actives have a fitted effect of over 55% in size)
Summary of the method: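 KeratinoSens cells (HaCaT keratinocytes stably carrying an ARE-luciferase reporter) were seeded at 1,500 cells/well and rested 5 h at 37 C/5% CO2. They were then exposed to compounds in DMSO for 23 h. Viability was read by CellTiter-Fluor fluorescence after 1 h.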

[2] = Nuclear factor erythroid 2-related factor 2/antioxidant responsive element (Nrf2/ARE) small molecule agonists: luciferase reporter gene qHTS assay in human keratinocytes (AID 1919969); also: nearly all actives have a fitted effect of over 35% in size
[3] = target: Gonadotropin-releasing hormone receptor (Homo sapiens) (UniProt P30968); test: Human gonadotropin-releasing hormone receptor (GnRHR) small molecule agonists, calcium flux assay in GnRHR-HEK293 cells (AID 1920063); also: nearly all actives have a fitted effect of over 35% in size
Summary of the method: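 HEK293 cells stably expressing human GnRHR were plated 18 h at 37 °C, loaded with calcium dye 1 h at 37 °C, then given compound in agonist mode; fluorescence (Ex/Em 480/540) read kinetically for 3 min at 1 s intervals.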

[4] = G protein-coupled receptor (GPCR) small molecule agonists, calcium flux assay: HEK293 wild type cell line counter screen (AID 1920065)
Summary of the method: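 Cells were plated and cultured 18 h at 37 C/5% CO2, then loaded with calcium dye for 1 h at 37 C. Compounds in DMSO were pin-transferred in agonist mode, and fluorescence (Ex/Em 480/540) was read kinetically for 3 min at 1 s intervals.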

[5] = p53 small molecule agonists, cell-based qHTS assay with human liver microsomes (AID 1963577);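 also: p53 response element beta-lactamase reporter cells with liver microsomes plus NADPH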
Summary of the method: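 p53RE-bla cells; 5 h settle, 37 C/5% CO2; cpd + HLM 0.5 mg/mL + NADPH 0.5 mg/mL (final); 16 h 37 C; LiveBLAzer 2 h RT dark; fluorescence readout.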

[6] = p53 small molecule agonists, cell-based qHTS assay with rat liver microsomes (AID 1963578)
Summary of the method: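 Rat liver microsome activation: microsomes 0.5 mg/mL, NADPH 0.5 mg/mL final; p53RE-bla cells, 16 h 37 C; LiveBLAzer readout, 2 h RT dark.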

[7] = p53 small molecule agonists, cell-based qHTS assay with human liver microsomes: qHTS cell viability counter screen (AID 1963579); also: nearly all actives have a fitted effect of over 45% in size
Summary of the method: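 Luminescent CellTiter-Glo read-out, 30 min at room temperature, gauged cytotoxicity in p53RE-bla cells exposed 16 h at 37 C to DMSO-dissolved compounds with metabolic activation by human liver microsomes and NADPH, each 0.5 mg/mL final.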

[8] = p53 small molecule agonists, cell-based qHTS assay: qHTS cell viability counter screen (AID 1963581); also: nearly all actives have a fitted effect of over 45% in size
Summary of the method: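 p53RE-bla HCT-116 cells were exposed to compounds for 16 h at 37 C; after the beta-lactamase FRET read in the same wells, CellTiter-Glo was added and luminescence (intracellular ATP) read after 30 min at room temperature.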

[9] = p53 small molecule agonists, cell-based qHTS assay (AID 1963582; active = well fitted activation curve with a large enough effect in the signal ratio in the repeat runs, not every such curve was filed as active; the % refers to the signal ratio)
Summary of the method: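 p53RE-bla beta-lactamase reporter cells rested 5 h at 37 C/5% CO2, then received compounds in DMSO by pin transfer and were incubated 16 h at 37 C. LiveBLAzer B/G FRET substrate was loaded for 2 h at room temperature before fluorescence reading.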

[10] = target: 5-hydroxytryptamine receptor 2A (Homo sapiens) (UniProt P28223); test: 5-hydroxytryptamine receptor 2A (HTR2A) small molecule antagonists, cell-based qHTS assay (AID 1963586); also: nearly all actives have a fitted effect of over 45% in size
Summary of the method: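 Antagonist-mode intracellular calcium assay: DOI (4 nM) added after 5 min compound pre-incubation at room temperature to dye-loaded HTR2A-CHO cells. Fluorescence followed for 3 min, sampled every second.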

[11] = target: 5-hydroxytryptamine receptor 2A (Homo sapiens) (UniProt P28223); test: 5-hydroxytryptamine receptor 2A (HTR2A) small molecule agonists, cell-based qHTS assay (AID 1963587); also: nearly all actives have a fitted effect of over 30% in size
Summary of the method: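 CHO cells stably expressing human HTR2A, plated 18 h, loaded with calcium dye 1 h at 37 C. Agonist mode: compounds added and intracellular calcium fluorescence recorded kinetically for 2 min at 1 sec intervals.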

[12] = target: Muscarinic acetylcholine receptor M1 (Homo sapiens) (UniProt P11229); test: Cholinergic receptor muscarinic 1 (CHRM1) small molecule antagonists, cell-based qHTS assay (AID 1963588); also: nearly all actives have a fitted effect of over 40% in size
Summary of the method: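 CHRM1-CHO calcium-flux assay, antagonist mode. Cells were seeded 18 h, dye-loaded 1 h at 37 C and given compound for 5 min at RT, then acetylcholine was added at 50nM. FDSS fluorescence was read 3 min; 15 concentrations, three runs.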

[13] = target: Muscarinic acetylcholine receptor M1 (Homo sapiens) (UniProt P11229); test: Cholinergic receptor muscarinic 1 (CHRM1) small molecule agonists, cell-based qHTS assay (AID 1963589); also: nearly all actives have a fitted effect of over 35% in size
Summary of the method: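 CHO cells stably expressing human CHRM1, seeded 18 h at 37 C/5% CO2, dye-loaded 1 h at 37 C, then given compound in agonist mode; intracellular calcium fluorescence read kinetically at 1 s intervals. Fifteen concentrations, three independent runs.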

[14] = cAMP Responsive Elements (CRE) small molecule agonists, cell-based qHTS assay (AID 1963590)
Summary of the method: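 CRE-bla HEK 293T cells in DMEM with 10% dialyzed FBS, NEAA, pyruvate and 25 mM HEPES were plated 18 h at 37 C/5% CO2, then exposed to compounds in DMSO for 3 h before LiveBLAzer B/G FRET substrate addition.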

[15] = cAMP Responsive Elements (CRE) small molecule antagonists, cell-based qHTS assay (AID 1963591; active = well fitted inhibition curve with a large enough effect in the signal ratio in the repeat runs, not every such curve was filed as active; the % refers to the signal ratio)
Summary of the method: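 CRE-bla HEK293T cells were plated 18 h at 37 °C/5% CO2, pinned with compound in DMSO, then stimulated with NKH477 at 0.25 uM final for 3 h. LiveBLAzer B/G FRET substrate was added and plates incubated 2 h at room temperature.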

[16] = target: Beta-2 adrenergic receptor (Homo sapiens) (UniProt P07550); test: Adrenergic beta2 receptor (ADRB2) small molecule antagonists, cell-based qHTS assay (AID 1963592); also: series mostly up to about 92 µM; nearly all actives have a fitted effect of over 50% in size
Summary of the method: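 Cells (CHO, stable ADRB2 overexpression) incubated 18-20hr at 37C; compounds added from DMSO; agonist mix (1nM isoproterenol, 100uM IBMX, 25uM Ro-20-1724) added; 0.5hr RT; d2-cAMP and anti-cAMP-cryptate added; 1hr RT; 665/615 nm read.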

[17] = target: Beta-2 adrenergic receptor (Homo sapiens) (UniProt P07550); test: Adrenergic beta2 receptor (ADRB2) small molecule agonists, cell-based qHTS assay (AID 1963593);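 also: CHO cells stably overexpressing human ADRB2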
Summary of the method: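 CHO cells stably over-expressing ADRB2 were plated overnight at 37C, then dosed with compounds plus a stimulation mix containing 100uM IBMX and 25uM Ro-20-1724 for 0.5hr at room temperature. cAMP was measured by HTRF competition, 1hr.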

[18] = target: D(2) dopamine receptor (Homo sapiens) (UniProt P14416); test: Dopamine D2 receptor (DRD2) small molecule antagonists, cell-based qHTS assay (AID 1963595; active = well fitted inhibition curve with a large enough effect in the signal ratio in the repeat runs, with a control signal flat; the % refers to the signal ratio)
Summary of the method: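 Antagonist mode in DRD2-HEK293 cells: after compound addition with 0.1 mM Ro20-1724, cells received quinpirole (12 nM) and NKH477 (200 nM) for 30 min at room temperature; HTRF cAMP read after 1 h detection.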

[19] = p53 small molecule agonists, cell-based qHTS assay with rat liver microsomes: qHTS cell viability counter screen (AID 1963580); also: nearly all actives have a fitted effect of over 45% in size
Summary of the method: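 p53RE-bla HCT-116 cells were exposed 16 h at 37 C to compounds with rat liver microsomes (0.5 mg/mL) and NADPH (0.5 mg/mL). Viability was measured in the same wells as ATP content by CellTiter-Glo luminescence.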

[20] = target: D(2) dopamine receptor (Homo sapiens) (UniProt P14416); test: Dopamine D2 receptor (DRD2) small molecule agonists, cell-based qHTS assay (AID 1963594); also: nearly all actives have a fitted effect of over 35% in size
Summary of the method: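 HEK293 cells stably expressing human DRD2, pre-treated with PDE inhibitor Ro20-1724 (0.1 mM final) and compound 10 min at room temperature, then stimulated with NKH477 (200nM […]) for 30 min. cAMP read by HTRF (665/620 nm).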

Measured: Potency

Sequence of Muscarinic acetylcholine receptor M1 (Homo sapiens) (P11229 whole entry, looked up): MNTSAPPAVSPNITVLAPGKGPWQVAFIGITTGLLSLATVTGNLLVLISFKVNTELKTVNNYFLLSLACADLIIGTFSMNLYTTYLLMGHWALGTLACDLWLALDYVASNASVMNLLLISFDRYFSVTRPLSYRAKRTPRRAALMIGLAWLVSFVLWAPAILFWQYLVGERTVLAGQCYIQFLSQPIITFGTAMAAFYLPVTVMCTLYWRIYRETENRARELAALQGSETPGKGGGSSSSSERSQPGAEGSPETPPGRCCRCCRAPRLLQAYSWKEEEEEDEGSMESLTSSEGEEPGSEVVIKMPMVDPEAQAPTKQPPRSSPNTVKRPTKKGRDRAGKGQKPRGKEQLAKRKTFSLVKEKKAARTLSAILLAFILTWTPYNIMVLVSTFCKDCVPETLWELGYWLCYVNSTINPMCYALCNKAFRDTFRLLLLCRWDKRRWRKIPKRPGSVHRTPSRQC
Sequence of Beta-2 adrenergic receptor (Homo sapiens) (P07550 whole entry, looked up): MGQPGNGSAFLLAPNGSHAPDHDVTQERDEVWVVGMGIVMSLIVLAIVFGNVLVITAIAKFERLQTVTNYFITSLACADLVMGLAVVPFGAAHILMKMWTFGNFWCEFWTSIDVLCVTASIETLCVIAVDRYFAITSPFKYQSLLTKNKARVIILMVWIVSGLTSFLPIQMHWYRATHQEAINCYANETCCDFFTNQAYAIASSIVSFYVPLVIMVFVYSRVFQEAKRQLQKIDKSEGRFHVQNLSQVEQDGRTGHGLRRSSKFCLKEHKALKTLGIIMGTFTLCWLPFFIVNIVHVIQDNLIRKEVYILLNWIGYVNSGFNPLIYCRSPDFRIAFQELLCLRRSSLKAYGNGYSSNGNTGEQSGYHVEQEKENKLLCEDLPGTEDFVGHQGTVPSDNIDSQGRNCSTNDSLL
Sequence of 5-hydroxytryptamine receptor 2A (Homo sapiens) (P28223 whole entry, looked up): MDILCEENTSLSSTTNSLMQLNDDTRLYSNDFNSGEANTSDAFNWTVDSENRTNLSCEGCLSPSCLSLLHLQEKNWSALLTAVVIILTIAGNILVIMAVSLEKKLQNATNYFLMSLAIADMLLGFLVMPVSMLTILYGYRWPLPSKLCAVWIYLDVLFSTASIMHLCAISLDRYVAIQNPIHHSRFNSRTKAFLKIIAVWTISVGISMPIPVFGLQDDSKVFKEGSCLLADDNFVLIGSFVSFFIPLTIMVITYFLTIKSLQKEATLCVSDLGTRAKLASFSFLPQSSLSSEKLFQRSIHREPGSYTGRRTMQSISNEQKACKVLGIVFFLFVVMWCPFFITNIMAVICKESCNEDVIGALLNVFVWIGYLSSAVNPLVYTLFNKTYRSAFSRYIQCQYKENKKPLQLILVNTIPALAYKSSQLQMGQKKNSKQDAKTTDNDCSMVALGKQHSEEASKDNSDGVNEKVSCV
Sequence of D(2) dopamine receptor (Homo sapiens) (P14416 whole entry, looked up): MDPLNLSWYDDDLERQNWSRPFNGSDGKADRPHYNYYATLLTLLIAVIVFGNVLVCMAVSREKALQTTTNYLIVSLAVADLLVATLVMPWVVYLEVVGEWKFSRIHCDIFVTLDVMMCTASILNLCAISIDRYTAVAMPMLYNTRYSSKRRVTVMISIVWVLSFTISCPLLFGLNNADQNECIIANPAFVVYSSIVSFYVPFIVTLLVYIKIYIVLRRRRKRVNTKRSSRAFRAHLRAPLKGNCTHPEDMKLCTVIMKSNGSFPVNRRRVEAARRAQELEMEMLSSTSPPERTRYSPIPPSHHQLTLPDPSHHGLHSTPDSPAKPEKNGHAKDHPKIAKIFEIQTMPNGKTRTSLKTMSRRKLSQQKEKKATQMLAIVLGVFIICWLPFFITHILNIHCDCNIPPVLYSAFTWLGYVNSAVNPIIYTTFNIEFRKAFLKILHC
Sequence of Gonadotropin-releasing hormone receptor (Homo sapiens) (P30968 whole entry, looked up): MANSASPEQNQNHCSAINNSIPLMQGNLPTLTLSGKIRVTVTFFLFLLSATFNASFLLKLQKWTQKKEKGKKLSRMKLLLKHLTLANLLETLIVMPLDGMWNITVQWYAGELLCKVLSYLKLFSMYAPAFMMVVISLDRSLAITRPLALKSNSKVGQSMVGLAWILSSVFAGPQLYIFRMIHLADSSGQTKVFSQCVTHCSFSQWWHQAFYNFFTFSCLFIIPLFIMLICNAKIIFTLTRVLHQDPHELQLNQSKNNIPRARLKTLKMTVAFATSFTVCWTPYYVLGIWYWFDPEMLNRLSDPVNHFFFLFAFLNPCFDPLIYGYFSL

CC(=O)[C@H]1CC[C@H]2[C@@H]3CC=C4C[C@@H](O)CC[C@]4(C)[C@H]3CC[C@]12C
not listed: [19] | [20]
inactive: all other assays above

CCCCCC/C=C/CCCCCCCC(=O)O
not listed: [15] | [20]
inactive: all other assays above

CC(C)(CO)CO
not listed: [7] | [17]
inactive: all other assays above

NC(CO)(CO)CO
not listed: [10] | [11] | [12] | [13] | [19]
inactive: all other assays above

O=C(O)CCCCCCCC(=O)O
inactive: all assays above

OC(CCl)CCl
not listed: [6] | [17]
inactive: all other assays above

C/C=C/C(=O)N(CC)c1ccccc1C
not listed: [7] | [8] | [10] | [11] | [12] | [13] | [17]
inactive: all other assays above

Cc1ccc(C)c(O)c1
not listed: [8] | [9]
inactive: all other assays above
